Data on 14 molecules can be found in PubChem BioAssay (NCI).

Holding throughout (experiment): NCI-60 one-dose screen, 48 h (100 = growth as untreated, 0 = no growth, -100 = all killed)
Holding throughout (conditions): 10 µM unless noted

Experiment [1] has as its system DU-145 prostate.
Experiment [2] concerns K-562 leukemia.
Experiment [3] relates to MALME-3M melanoma.
In experiment [4] the test system is MDA-MB-231 breast.
The test system of experiment [5] is RXF 393 renal.
For experiment [6], the system named is SF-268 CNS.
For experiment [7], the system named is SF-295 CNS.
The test system of experiment [8] is SF-539 CNS.
For experiment [9], the system named is UACC-257 melanoma.
For experiment [10], the system named is M14 melanoma.
The subject of experiment [11] is HCT-15 colon.
The test system of experiment [12] is HT29 colon.
Experiment [13] deals with SNB-75 CNS.
The subject of experiment [14] is SNB-19 CNS.
For experiment [15], the system named is U251 CNS.
In experiment [16] the test system is PC-3 prostate.
Experiment [17] concerns SK-MEL-5 melanoma.
Experiment [18] deals with UACC-62 melanoma.
Experiment [19] relates to LOX IMVI melanoma.
Experiment [20] relates to SK-MEL-28 melanoma.

This is part of a sample that, as a whole, favours compounds with a hit. Of some 83,000 tested, about 20% had one in any assay.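 Step 1: grow cells in 96-well plates. Step 2: add test compound at a single concentration. Step 3: incubate 48 h. Step 4: record percent growth.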 A number with no mark means an inactive call. Activity calls are given as the source filed them. The calls were made as follows: active = growth percent below 10; inactive = the rest.

Regarding `CC1=Cc2ccccc2OC12C=Cc1ccccc1O2` (stereo not given), the growth was 119% in [1]; 92.3% in experiment [2]; 98.7% in experiment [3]; 89.8% in [4]; 97.8% in [5]; 98.8% in experiment [6]. Further, the growth in experiment [7] was 97.2%; in [8] it was 97.8%; in [9], 114%; in experiment [10], 107%; in experiment [11], 96.8%; in experiment [12], 98.2%. The growth in experiment [13] was 81.4%; in [14], 91.1%; in experiment [15], 102%; in experiment [16] it was 84.9%; in [17] it was 92.4%; in [18], 83%. For the same molecule, the growth was 90.6% in [19] and 114% in experiment [20].

As for `COc1ccc(/C=N/NC(=O)CSc2nc(-c3cnccn3)cc(-c3cccs3)c2C#N)cc1OC`, the growth in experiment [1] was 100%; in [2] it was 95.5%; in experiment [3], 69.1%; in experiment [4] it was 50.1%; in experiment [5], -12.9% (active); in experiment [6], 70.5%. The growth in experiment [7] is 83.1%; in experiment [8] it was 36.7%; in experiment [9] it was 91.7%; in experiment [10] it was 77.5%; in experiment [11], 89.1%; in experiment [12], 60.9%. For the same molecule, the growth in experiment [13] was 81.9%; in experiment [14], 78.1%; in [15], 21%; in experiment [16], 80.8%; in experiment [17], 34.8%; in [18], 19.8%. Further, the figures for the growth in experiment [19] and in experiment [20] were 59.9% and 98.2%, respectively.

Take `O=C(/C=C/C=C/c1csc(Br)n1)NO`: the growth in [1] was 94.3%; in experiment [2], 73%; in experiment [3], 85.2%; in experiment [4], 106%; in experiment [5] it was 95.2%; in experiment [6] it was 102%. The growth was 107% in experiment [7]; 83.2% in [8]; 79.8% in experiment [9]; 94.6% in [10]; 94.5% in experiment [11]; 94.5% in experiment [12]. Also, the growth in experiment [13] is 75.6%; in experiment [14], 94.4%; in [15], 98.6%; in experiment [16], 84.8%; in experiment [17], 96%; in experiment [18] it was 84.8%. For the same molecule, the growth was -31.7% (active) in experiment [19] and 102% in experiment [20].

`COc1cc2oc(-c3cccc(NC(=O)c4cccc([N+](=O)[O-])c4)c3)cc(=O)c2c(OC)c1OC`: the growth is 66.9% in [1]; 60.3% in experiment [2]; 33.7% in experiment [3]; 41% in experiment [4]; 36.4% in experiment [5]; 43.2% in experiment [6]. Besides, the growth was 79.8% in experiment [7]; -8.95% (active) in experiment [8]; 88.2% in experiment [9]; 83.8% in experiment [10]; 56% in experiment [11]; 66.4% in [12]. The growth in experiment [13] was -13.5% (active); in [14], 53.6%; in [15], 41.9%; in experiment [16], 50.2%; in experiment [17] it was 55%; in experiment [18] it was 51%. The growth in experiment [19] is 33.4%; in experiment [20], 88.1%.

Take `COc1ccc(-c2cnc(NC(=O)CCCCCCNC(=O)C(O)(O)C(F)(F)F)s2)cc1`: the growth is -8.16% (active) in [1]; 14.4% in experiment [2]; 11% in experiment [3]; 17% in experiment [4]; -48% (active) in [5]; 2% (active) in experiment [6]. In addition, the growth is -44.2% (active) in experiment [7]; 12% in [8]; 18.3% in experiment [9]; 14.4% in experiment [10]; 4.2% (active) in experiment [11]; 0.86% (active) in experiment [12]. Further, the growth in experiment [13] was 36.8%; in experiment [14] it was 17.5%; in experiment [15], -46.4% (active); in experiment [16], 17.8%; in [17] it was -62.2% (active); in [18] it was -31.8% (active). In addition, the figures for the growth in [19] and in [20] were -89.5% (active) and 8.09% (active), respectively.

For `CCCC[n+]1ccc(SCC(=O)n2ccc3ccccc32)c2ccccc21`, the growth in [1] is 94.6%; in [2] it was 66.9%; in experiment [3] it was 95.9%; in [4], 92.4%; in experiment [5], 94.9%; in [6], 101%. In addition, the growth in experiment [7] was 96.5%; in experiment [8] it was 103%; in [9], 95.7%; in [10] it was 98.8%; in experiment [11], 103%; in experiment [12], 96.9%. Besides, the growth is 92.7% in experiment [13]; 97.4% in experiment [14]; 89.3% in experiment [15]; 90.9% in experiment [16]; 85.8% in [17]; 77.7% in [18]. The growth was 101% in experiment [19] and 109% in [20].

On to `COc1ccc(/C(=N\N=C(N)N)c2ccc(Cl)cc2)cc1OC`, for which the growth is 90.3% in [1]; 49.6% in experiment [2]; 90% in experiment [3]; 71% in experiment [4]; 54.3% in experiment [5]; 59.9% in [6]. Further, the growth in [7] is 71.8%; in [8], 83%; in experiment [9] it was 90.2%; in experiment [10], 65.5%; in experiment [11], 77.3%; in [12], 54.9%. Moreover, the growth was 46.2% in [13]; 72.9% in experiment [14]; 72.4% in experiment [15]; 44% in experiment [16]; 93% in [17]; 80.2% in [18]. The figures for the growth in experiment [19] and in experiment [20] were 58.3% and 96.5%, respectively.

As to `COc1ccc2c(c1)c(-c1nn3cc(-c4ccncc4)nc3s1)cn2C`, the growth in experiment [1] was 93.9%; in experiment [2], 28.4%; in experiment [3], 89.9%; in experiment [4], 77%; in experiment [5], 83.2%; in experiment [6] it was 79%. Further, the growth was 75.3% in experiment [7]; 84% in [8]; 116% in [9]; 107% in experiment [10]; 60.7% in experiment [11]; 79.2% in experiment [12]. The growth in experiment [13] was 29.6%; in experiment [14] it was 86.1%; in experiment [15], 83%; in [16], 71.2%; in experiment [17], 86.3%; in [18], 68.7%. The growth in experiment [19] was 65.9%; in [20] it was 114%.

As for `Clc1cccc(/C=N/Nc2nc(N/N=C/c3cccc(Cl)c3)nc(N3CCOCC3)n2)c1`, the growth in [1] is 42.5%; in experiment [2] it was 11.8%; in [3], -43.7% (active); in [4] it was 71.3%; in experiment [5], 17.4%; in experiment [6], 65.9%. For the same molecule, the growth in [7] was 57.7%; in experiment [8], 43.6%; in [9], 39.1%; in experiment [10], 35.2%; in experiment [11] it was -11.1% (active); in experiment [12], 8.21% (active). Besides, the growth was 103% in experiment [13]; 88% in experiment [14]; 60.4% in experiment [15]; 41.5% in experiment [16]; 44.1% in experiment [17]; 91.7% in [18]. Moreover, the growth in [19] is 32.6%; in experiment [20] it was 29.8%.

As to `CCOC(=O)C1=C(C)NC(C)=C(C(=O)OCc2ccccc2)C1c1cccc(C#N)c1` (stereo not given), the growth in [1] is 57.2%; in experiment [2], 16.9%; in experiment [3] it was 38%; in [4], 52.3%; in experiment [5], 44.5%; in experiment [6], 57.1%. For the same molecule, the growth in [7] is 15.5%; in experiment [8], 23.1%; in [9], 55.9%; in experiment [10], 14.6%; in [11], 23%; in [12], 11.5%. Besides, the growth in experiment [13] was -4.08% (active); in experiment [14], 41.5%; in experiment [15], 41.4%; in experiment [16], 33.1%; in experiment [17], 54.3%; in [18] it was 33.4%. Moreover, the growth in experiment [19] was 35.8%; in experiment [20], 51.2%.

`Cc1ccc(S(=O)(=O)c2nc(-c3ccc(F)cc3)oc2S(C)(=O)=O)cc1`: the growth was 77% in experiment [1]; 1.76% (active) in experiment [2]; -45.6% (active) in experiment [3]; 65% in [4]; 40.3% in [5]; 95.1% in experiment [6]. The growth in [7] is 95.4%; in experiment [8], 58.1%; in experiment [9], 90.3%; in experiment [10], 64%; in experiment [11], 13.4%; in experiment [12] it was 55.1%. The growth in experiment [13] was 87.2%; in [14], 91.4%; in [15] it was 96.1%; in [16], 91.8%; in experiment [17], 98.4%; in [18] it was 84.4%. For the same molecule, the results for the growth in experiment [19] and in experiment [20] were -68.8% (active) and 79.8%, respectively.

As for `CC1CCN(CC(=O)Nn2c(COc3ccccc3)nc3ccccc3c2=O)CC1`, the growth in experiment [1] was 101%; in [2] it was 32.2%; in experiment [3] it was 79.5%; in experiment [4] it was 78.4%; in experiment [5], 94.2%; in [6], 99.4%. Besides, the growth in experiment [7] was 96.9%; in experiment [8], 88.6%; in experiment [9] it was 95.4%; in [10], 78.9%; in experiment [11], 56%; in [12], 73.1%. Besides, the growth in experiment [13] was 72.6%; in experiment [14] it was 86.4%; in experiment [15], 81.4%; in experiment [16] it was 94.3%; in [17], 82.9%; in experiment [18] it was 69.3%. For the same molecule, the growth in [19] was 85.3%; in experiment [20] it was 92.8%.

With `C/C(=N\NC(=O)/C=C/CC(=O)O)c1nnn(-c2ccc([N+](=O)[O-])cc2)c1C`, the growth in experiment [1] is 104%; in [2], 103%; in [3], 97.9%; in experiment [4] it was 104%; in experiment [5], 106%; in experiment [6], 96.9%. Moreover, the growth in [7] is 97%; in experiment [8], 100%; in experiment [9] it was 105%; in experiment [10], 103%; in experiment [11] it was 105%; in [12] it was 106%. Besides, the growth in experiment [13] was 97.6%; in experiment [14] it was 98.3%; in [15], 100%; in experiment [16], 94.7%; in experiment [17] it was 99.2%; in experiment [18], 101%. For the same molecule, the growth was 101% in experiment [19] and 114% in [20].

On to `CS(=O)(=O)c1ccc(/C(=N/N=C(N)N)c2ccc(F)cc2)cc1`, for which the growth was 106% in [1]; 25.1% in [2]; 97.4% in experiment [3]; 105% in experiment [4]; 86.1% in [5]; 78.9% in experiment [6]. For the same molecule, the growth in experiment [7] was 71%; in [8], 99.5%; in experiment [9], 76.9%; in [10], 67.2%; in experiment [11], 74.9%; in experiment [12], 91.5%. The growth in experiment [13] is 94.6%; in [14] it was 63%; in experiment [15], 67.2%; in experiment [16] it was 73.9%; in [17] it was 82.8%; in experiment [18], 74.6%. In addition, the values for the growth in experiment [19] and in [20] were 54.4% and 95.5%, respectively.
